The record followed here is the supplement of paper PMC10338343.

± gives the standard deviation.

The subject of the first assay is MILI (PIWIL2) piRISC loaded with L1MC piRNA (26 nt). As to the kind of experiment: pre-steady-state target cleavage rate (min^-1); guide: L1MC piRNA 5'p-UAACUAAAUACUAUGCAAGCUGUAGG; MIWI and MILI are mouse PIWI proteins and EfPiwi is from a freshwater sponge; tags in brackets are library labels; higher = faster piRNA-guided slicing of the target. Particulars: auxiliary factor: 500 nM mouse GTSF1. A digest of the protocol: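 With or without 500 nM GTSF1 partner protein, 1 nM active affinity-purified piRISC carrying one synthetic guide was mixed with 0.1 nM transcribed, DNA-blocked target RNA library in HEPES–potassium acetate buffer at 33 °C for 0–8 or 0–960 min. Uncleaved targets were sequenced and normalised to depth and to weakly complementary targets, three trials were pooled, and k3 was capped at 0.0001 min^-1. The pre-steady-state cleavage rate came from a burst-and-steady-state fit.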
With UCCUGGAUGAGCAACCAUAGUAUUUAGUAA, the “pre-steady-state target cleavage rate” value was found to be 0.0492 ± 0.016.
For the sequence UCCUCCUACAGCUUGCAUAGCUAUUUAGUUA, the “pre-steady-state target cleavage rate” value was determined as 0.0126 ± 0.0058.
In the case of UCCUGGAUGUCCUUGCAUAAUAUUUAGUUA, the “pre-steady-state target cleavage rate” value stood at 0.0892 ± 0.015.
On the same count and under the same terms, the result for UCCUGGAUCAGCUUGCAUACUAUUUAGAAA reads 0.0141 ± 0.0069; that for UCCUGGAACAGCUUGGAUAGUAUUUACUUA, 0.0413 ± 0.012; that for UCCUGGAUCAGCUUGCAUACUAUAUAGUUA, 0.018 ± 0.0043.
For the sequence UCCUGGAACAGCUUGCAUAGAAUUUACAAA, the “pre-steady-state target cleavage rate” value turned out to be 0.0177 ± 0.0082.
Regarding UCCUGGAUCAGCUUGCAUAGUAUUAGUUA, the “pre-steady-state target cleavage rate” value is 0.141 ± 0.018.
Take UCCUCCUACAGCAAGCAUAGUAUUUACAAA: the “pre-steady-state target cleavage rate” value was 0.172 ± 0.032.
Take UCCUGGAUCAGCUUGCAUAGUAUAUACUUA: the “pre-steady-state target cleavage rate” value worked out at 0.0182 ± 0.0062.
For the sequence UCCUGGUACAGCUAGCAUAGUAUUUACAAA, the “pre-steady-state target cleavage rate” value came out at 0.0365 ± 0.012.
UCCUGGAUGUCGAAGCAUAGUAUUAUGUUA: the “pre-steady-state target cleavage rate” value is 0.00859 ± 0.0044.
Take UCCUCCUACAGGUUGCAUAGUAUUUAGAUA: the “pre-steady-state target cleavage rate” value worked out at 0.123 ± 0.017.
Consider UCCUGGAUGUCGAAGCAUAGUAUAUUGUUA, for which the “pre-steady-state target cleavage rate” value came out at 0.00971 ± 0.0047.
On the same count and under the same terms, the result for UCCUGGAAGUCCUUGCAUAGUAUUUACAAA reads 0.0598 ± 0.018.
Consider UCCUGGAUGUCGAACCUAUAGUAUUUAGUUA, for which the “pre-steady-state target cleavage rate” value is 0.00362 ± 0.0029.
With UCCUGGAUGAGCUUGCAUAGUAUUUACUUA, the “pre-steady-state target cleavage rate” value turned out to be 0.0753 ± 0.019.
For the sequence UCCUGGUACACCUUGCAUAGUAUUUUCAAA, the “pre-steady-state target cleavage rate” value was 0.0291 ± 0.016.
Consider UCCUGGAUGUGCUUGCAUAGUAAAUAGUAA, for which the “pre-steady-state target cleavage rate” value is 0.0121 ± 0.0056.
For UCCUGGAUGUGCUUGGAUAGAAUUUAGUUA, the “pre-steady-state target cleavage rate” value was found to be 0.00729 ± 0.0047.
Regarding UCCUCCUACAGCAUCCAUAGUAUUUAGUUA, the “pre-steady-state target cleavage rate” value came out at 0.175 ± 0.042.
On the same count and under the same terms, the result for UCCUGGAUGUCGAUGCAUAGUAUUUAAUUA reads 0.0256 ± 0.0092; that for UCCUGGAUGUCCUUGCAAAGUAUUUUGUUA, 0.0119 ± 0.0056.
On the same count and under the same terms, as for UCCUGGAUGUCGAAACAUAGUAUUUAGUUA, the figure is 0.0131 ± 0.004; as for UCCUGGAACAGCUACGAUAGUAUUUAGAAA, 0.0308 ± 0.011; as for UCCUGGAUGAGCUACCAUAGUAUUUAGUAA, 0.1 ± 0.018.
Take UCCUCCUACAGCUUGCAUAGUAUAAUCAAA: the “pre-steady-state target cleavage rate” value was determined as 0.122 ± 0.029.
Regarding UCCUCCUACAGCAACCAUAGUAUUUAGUAA, the “pre-steady-state target cleavage rate” value was found to be 0.255 ± 0.043.
Take UCCUGGUACUGCUUGCAUAGAAUUUAGUUA: the “pre-steady-state target cleavage rate” value was found to be 0.0381 ± 0.017.
In the case of UCCUGGAUGUGCUUGCAUAGUAUUUAUUUA, the “pre-steady-state target cleavage rate” value turned out to be 0.0305 ± 0.011.
UCCUGCUACAGCUUGCAUAGUAUAUUCAAA: the “pre-steady-state target cleavage rate” value came out at 0.209 ± 0.059.
In the case of UCCUGGAUCAGCUUCGAUAGUAUUUAGUAA, the “pre-steady-state target cleavage rate” value worked out at 0.158 ± 0.016.
As to UCCUGGAUGUCGAACCAUAGUAUUCAGUUA, the “pre-steady-state target cleavage rate” value was < 0.0001.
UCCUGGAACAGCUAGCAUAGUAUUUAGAUA: the “pre-steady-state target cleavage rate” value is 0.118 ± 0.02.
For the sequence UCCUGGAUGUGCUUGCAAUAGUAUUUAGUUA, the “pre-steady-state target cleavage rate” value is 0.00398 ± 0.0037.

The assay is the same for the next values; noted with them: auxiliary factor: none (no GTSF1).
“UCCUGGAUGUCGAUGCAUAGAUAAAUCAAA [g11:g17:cont:t1A]”: the “pre-steady-state target cleavage rate” value was < 0.0001.
The same measure, in the same setting: the result for UCCUGGAUGUCGAACGUAAGAUAUUUAGUUA reads < 0.0001.
Same read-out and setting: as for UCCUGGAUGUGCUUCCAUAGUAUUUAGAUA, the figure is < 0.0001; as for UCCUGGAUGUCGAACCUUAGUAUUUAGAUA, < 0.0001; as for UCCUGGAUGUCGAACGUAUGUACUUUAGUUA, < 0.0001.
